GLS inh: inhibitors of human glutaminase (GLS); hit rate 0.21% among 410,000; GLS enzymatic activity, qHTS titration; O94925; AID 624170; Potency, µM (titrated, usually from 45.5 µM), inactives show top-dose activity change, negative = inhibition, most hits filed as inhibitors; note: % is set by controls: 0 for no effect and ±100 for the full control effect
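hKGA in 45 mM KH2PO4 pH 8.2, 0.02% Tween-20 with pin-transferred compounds; 1 mM L-glutamine (stock) plus glutamate oxidase/HRP/Amplex Red coupling added. Fluorescence read initially and after 30 min at RT.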
GLP1R inv ag: GLP-1 receptor (human) inverse agonism | HEK293 GLP-1R CRE-luciferase, luminescence, 24 h; GLP-1R form is constitutively active | AID 624417 | P43220 | Potency, µM (titrated, usually from 38.3 µM), without a hit: at the highest dose activity change, negative = inhibition, hits mostly inhibitors | hit rate 1.6% among 410,000; note: % is set by controls: 0 for no effect and ±100 for the full control effect; nearly all actives have a fitted effect of over 55% in size
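Assay principle: reduced luminescence from a cAMP-responsive reporter in HEK293 cells co-expressing a constitutively active GLP-1R. Conditions: 24 hr compound incubation, 37 deg C, 5% CO2.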
GRP78 ERSR act: inducers of ER stress response in human glioma cells | U87-MG GRP78 promoter luciferase reporter, 16 h | Potency, µM, inactives show top-dose activation, actives largely listed as activators | hit rate 0.02% among 420,000 | AID 602332; note: series mostly up to about 76 µM; % of control where 0% means no effect; nearly all actives have a fitted effect of over 35% in size
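ERSR induction read as luciferase luminescence (Bright-Glo, 10 min at room temperature) in stably transfected human U87-MG glioma cells exposed to compounds for 16 h, using GRP78 as sensor.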
GLP-1R agonist: activates the human GLP-1 receptor; P43220; HEK293 GLP-1R CRE-luciferase, luminescence, 4-6 h; cells express a hypersensitive GLP-1R form; Potency, µM (series often up to 45.6 µM), without a hit: at the top dose activation, usual class: activators; hit rate 0.007% among 380,000; note: % of control where 0% means no effect
12-LOX inh: blocks human arachidonate 12S-lipoxygenase; P18054; Potency, µM (highest dose often 108 µM), for inactives: at the top dose activity change, negative = inhibition, most hits filed as inhibitors; hit rate 1.1% among 580,000; AID 1671190; purified 12hLO, xylenol orange hydroperoxide absorbance; note: % is set by controls: 0 for no effect and ±100 for the full control effect
Target sequence (P18054 whole entry, looked up): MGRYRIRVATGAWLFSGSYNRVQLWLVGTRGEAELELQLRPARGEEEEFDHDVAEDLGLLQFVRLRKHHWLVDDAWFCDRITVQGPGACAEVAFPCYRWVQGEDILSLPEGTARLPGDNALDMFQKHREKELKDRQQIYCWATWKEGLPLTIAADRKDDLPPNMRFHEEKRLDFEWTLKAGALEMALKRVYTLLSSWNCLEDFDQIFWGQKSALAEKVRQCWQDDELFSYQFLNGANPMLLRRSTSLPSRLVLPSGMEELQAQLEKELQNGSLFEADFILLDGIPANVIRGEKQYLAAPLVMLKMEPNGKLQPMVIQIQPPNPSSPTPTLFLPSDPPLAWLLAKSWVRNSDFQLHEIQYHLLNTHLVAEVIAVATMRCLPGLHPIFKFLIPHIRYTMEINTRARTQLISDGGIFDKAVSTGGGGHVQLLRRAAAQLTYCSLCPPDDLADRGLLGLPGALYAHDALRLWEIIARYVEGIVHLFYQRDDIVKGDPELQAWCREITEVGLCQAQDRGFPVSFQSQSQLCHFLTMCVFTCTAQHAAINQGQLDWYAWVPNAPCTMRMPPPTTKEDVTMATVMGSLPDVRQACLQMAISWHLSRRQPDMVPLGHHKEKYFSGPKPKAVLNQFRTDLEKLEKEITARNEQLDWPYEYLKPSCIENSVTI
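Purified human 12hLO at 150 nM in 25 mM Hepes, 0.01% Triton X-100, pH 7.0, preincubated 15 min at room temperature with compound. Reaction started with 40 uM arachidonic acid, 30 min at room temperature. Hydroperoxide measured by Fe-xylenol orange, 573/405 nm absorbance ratio.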
PTHR1 agonist: activates the human parathyroid hormone receptor PTHR1; Q03431; HEK293 GP2 PTHR1 cells, GloSensor cAMP luminescence, 1 h; Potency, µM (titrated, usually from 115 µM), inactives show at the highest dose activation, hits mostly activators; hit rate 0.075% among 410,000; AID 743266; note: nearly all actives have a fitted effect of over 55% in size
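HEK-293-derived GP2 cells expressing PTHR1 and a GloSensor cAMP reporter, 3,000/well, plated overnight, given luciferin plus IBMX (each 0.5 mM as added) for 1 h at 37 °C, then compound for 1 h at 37 °C. Luminescence was read after 15 min at room temperature.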
Starred values were filed as active, the others as inactive; [ ] = dose if it differs, or a comment. The list is not random: actives were taken first. Their share in the collection is about 2.3%. Calls come from the whole dose curve; as a rule, active = well fitted curve in the direction sought with a large enough effect; inconclusive = small, poorly fitted or top-dose-only effect, or another doubt; inactive = no such curve, though single readings can be large; an effect the other way counts as inactive or inconclusive. Potency is the fitted concentration of half-maximal effect.

What do the screens show for `Cc1cccc(CNc2cc(-c3cccc(NS(C)(=O)=O)c3)ncn2)c1`?
GRP78 ERSR act: 6%; 12-LOX inh: 35µM*

Results for N#C/C(=C/c1ccc(C#N)cc1)c1nc2ccccc2[nH]1 ?
12-LOX inh: -1%

What do the screens show for `CC(C)C(=O)Nc1ccc(Cl)c(Cl)c1`?
12-LOX inh: 11%

What do the screens show for `COc1ccc(-n2nc3cc(C)c(N)cc3n2)cc1Cl`?
GLS inh: -9%; GLP1R inv ag: 17%; GRP78 ERSR act: -4%; GLP-1R agonist: -2%; 12-LOX inh: 8.9µM*; PTHR1 agonist: -7%

Results for CCOc1cccc(C(=O)NC(=S)Nc2ccc3c(c2)OCCO3)c1 ?
GLS inh: -9%; GLP1R inv ag: -9%; GRP78 ERSR act: 3%; GLP-1R agonist: 2%; 12-LOX inh: 16µM*; PTHR1 agonist: -32%

What do the screens show for `O=C1/C(=C/c2ccc(F)cc2)CCC1C1CCCC1` (stereo unspecified)?
GLS inh: -10%; GLP1R inv ag: 1%; GRP78 ERSR act: -2%; GLP-1R agonist: 0%; 12-LOX inh: -11%; PTHR1 agonist: -33%

How did Cc1ccc(N(C(=O)Cn2nnc(-c3ccc(F)cc3)n2)C(C(=O)NC(C)(C)C)c2ccncc2)cc1 (stereo unspecified) do in these assays?
GLS inh: 8%; GLP1R inv ag: inconclusive; GRP78 ERSR act: -2%; GLP-1R agonist: 5%; 12-LOX inh: -2%; PTHR1 agonist: 45µM*

What do the screens show for `CCc1ccc(NC(=S)N(Cc2ccc(Cl)cc2)Cc2ccc(C(=O)O)cc2)cc1`?
GLS inh: 6%; GLP1R inv ag: inconclusive; GRP78 ERSR act: 14%; GLP-1R agonist: 0%; 12-LOX inh: 40µM*; PTHR1 agonist: inactive

Results for CC(C)Cc1nc(SCC(=O)N2CCCCC2)c2c(=O)n(C)c(=O)n(C)c2n1 ?
GLS inh: -6%; GLP1R inv ag: 10µM*; GRP78 ERSR act: 3%; GLP-1R agonist: 0%; 12-LOX inh: 1%; PTHR1 agonist: -13%

What do the screens show for `CN(C)Cc1c(-c2ccc(Cl)cc2)nc2ccccn12`?
GLS inh: -4%; GLP1R inv ag: 6%; GRP78 ERSR act: 3%; GLP-1R agonist: 12%; 12-LOX inh: -18%; PTHR1 agonist: -10%

How did Cc1cc(C(=O)OC(C)C(=O)Nc2nc(-c3ccccc3)cs2)c(C)o1 (stereo unspecified) do in these assays?
GLS inh: 11%; GLP1R inv ag: 10µM*; GRP78 ERSR act: 2%; GLP-1R agonist: 1%; 12-LOX inh: -20%; PTHR1 agonist: 11%[57.5 µM]

Results for Cc1ccc(NC(=O)c2ccc3ccccc3n2)c(Cl)c1 ?
12-LOX inh: -29%

How did Cc1cc(C)c(C(=O)/C=C/C=C/c2ccccc2)c(=O)[nH]1 do in these assays?
GLS inh: 5%; GLP1R inv ag: -12%; GRP78 ERSR act: -2%; GLP-1R agonist: 0%; 12-LOX inh: inconclusive; PTHR1 agonist: -25%

What do the screens show for `CC(C)(C)c1ccc(-c2cc(C[C@H]3CNCC[C@H]3CC(=O)NCc3cccnc3)no2)cc1`?
12-LOX inh: 28µM*

What do the screens show for `COc1ccc(N(CC(=O)Nc2cc(Cl)ccc2C)S(=O)(=O)c2c(C)n[nH]c2C)cc1`?
GLS inh: -1%; GLP1R inv ag: 4.5µM*; GRP78 ERSR act: -4%; GLP-1R agonist: -4%; 12-LOX inh: -25%; PTHR1 agonist: 8%

How did O=C(NCC(c1cccs1)N1CCc2ccccc21)c1ccccc1 (stereo unspecified) do in these assays?
GLS inh: 0%; GLP1R inv ag: 7.1µM*; GRP78 ERSR act: -1%; GLP-1R agonist: -2%; 12-LOX inh: inconclusive; PTHR1 agonist: -2%

How did O=C(Cc1cccs1)NC1C(=O)N2C(C(=O)[O-])=C(C[n+]3ccccc3)CSC12 (stereo unspecified) do in these assays?
GLS inh: 11µM*; GRP78 ERSR act: -5%; GLP-1R agonist: -2%

How did Nc1nc(CN2CCN(C(=O)c3ccc(F)cc3)CC2)nc2ccccc12 do in these assays?
12-LOX inh: 91%

Results for Cc1ccc(-c2nn(-c3ccccn3)c(=O)c3ccccc23)cc1C ?
GLS inh: -1%; GLP1R inv ag: 10µM*; GRP78 ERSR act: 2%; GLP-1R agonist: 11%; 12-LOX inh: inconclusive; PTHR1 agonist: inactive

How did O=C(CSc1nncn1-c1ccccc1F)Nc1ccccc1C(=O)NCCc1ccccc1 do in these assays?
12-LOX inh: -23%

Results for O=c1c2ccccc2sn1-c1nccs1 ?
GLS inh: 1.3µM*; GLP1R inv ag: 8%; GRP78 ERSR act: -9%; GLP-1R agonist: -2%; 12-LOX inh: 1.6µM*; PTHR1 agonist: -11%

What do the screens show for `CC(=O)c1c(C)oc2ccc(NS(=O)(=O)c3ccc(C)cc3)cc12`?
GLS inh: -8%; GLP1R inv ag: -16%; GRP78 ERSR act: -3%; GLP-1R agonist: 19%; 12-LOX inh: -7%; PTHR1 agonist: -16%

How did COc1ccc(Nc2nc(N3CCCCC3)c3ccccc3n2)cc1 do in these assays?
GLS inh: -1%; GLP1R inv ag: 5.6µM*; GRP78 ERSR act: inconclusive; GLP-1R agonist: -6%; 12-LOX inh: 28µM*; PTHR1 agonist: -23%

What do the screens show for `CC(=NCCc1c(C)[nH]c2ccc(C)cc12)C1=C(O)CC(c2ccccc2)CC1=O` (stereo unspecified)?
GLS inh: 0%; GLP1R inv ag: 3.5µM*; GRP78 ERSR act: -3%; GLP-1R agonist: 5%; 12-LOX inh: -19%; PTHR1 agonist: -19%

Results for C=CCNC(=S)N/N=C1/CCC=C1CCCCC ?
12-LOX inh: 35µM*

How did O=C(Cc1ccc(F)cc1)N1CCC(c2nn(-c3ccc(Cl)cc3)c(=O)[nH]2)CC1 do in these assays?
12-LOX inh: 28µM*

Results for Cc1cc(C)c2[nH]c(C(=O)O)cc2c1 ?
12-LOX inh: -7%

How did COC(=O)c1c(NC(=O)Cc2cccs2)sc2c1CCC(C)C2 (stereo unspecified) do in these assays?
GLS inh: 9%; GLP1R inv ag: 19%; GRP78 ERSR act: -3%; GLP-1R agonist: 2%; 12-LOX inh: inconclusive; PTHR1 agonist: inactive

Results for Cc1ccc(NS(=O)(=O)c2cccc(C(=O)NCC3(N(C)C)CCCCC3)c2)cc1 ?
GLS inh: 9%; GLP1R inv ag: inconclusive; GRP78 ERSR act: 4%; GLP-1R agonist: -2%; 12-LOX inh: -6%; PTHR1 agonist: -49%

What do the screens show for `CC(C)NC(C(=O)Nc1cc(Cl)cc(Cl)c1)c1ccccc1` (stereo unspecified)?
GLS inh: -8%; GLP1R inv ag: 7.9µM*; GRP78 ERSR act: -4%; GLP-1R agonist: -4%; 12-LOX inh: -16%; PTHR1 agonist: inactive

What do the screens show for `CC1=C(c2ccc(C)c(C)c2)S(=O)(=O)N(Cc2ccc(C(=O)NCCC(C)C)cc2)C1=O`?
12-LOX inh: 0%

Results for COC(c1ccccc1)c1nnc(CCC(=O)N(C)CCCC2CCCC2)o1 (stereo unspecified) ?
GLS inh: 4%; GLP1R inv ag: 10µM*; GRP78 ERSR act: 0%; GLP-1R agonist: 12%; 12-LOX inh: 1%; PTHR1 agonist: -32%
